# Bioassay records deposited in PubChem by National Center for Advancing Translational Sciences (NCATS).
# Shown are actives, neighbours in structure and some others; about 19% of the full set was active somewhere.
# TDP1 cell noCPT: qHTS for Inhibitors of human tyrosyl-DNA phosphodiesterase 1 (TDP1): qHTS in cells in absence of CPT | DT40 Tdp1-/- hTDP1 cells, no CPT, ATP luminescence, 48 h | Potency, µM (titrated, usually from 46.2 µM), inactives show top-dose activity change, negative = growth inhibition, actives largely listed as inhibitors | actives 15% (n = 420,000); note: nearly all actives have a fitted effect of over 55% in size
#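 Cells were dispensed at 400 per well, compounds added by pin tool, plates incubated ≥48 hr at 37 °C, then CellTiter-Glo added for 30 min at room temperature before luminescence reading. Line: DT40 Tdp1-/- complemented with hTDP1; camptothecin omitted.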
# HT1080 IDH1KD tx: toxicity to HT-1080 IDH1 knockdown cells (counter line); HT-1080 IDH1 knockdown viability, ATP luminescence, 48 h; Potency, µM (highest dose often 46.1 µM), inactives show top-dose activity, negative = toxicity, actives largely listed as cytotoxic; actives 2% (n = 360,000);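 note: 0% = DMSO wells and -100% = cell-free medium wells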
#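 Luminescent ATP read-out (CellTiter-Glo, 10 min at room temperature) after 48 h compound exposure at 37 °C gave viability of IDH1-knockdown HT-1080 cells. Activity was normalised to DMSO and cell-free wells, then fitted as concentration-response curves.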
# KB-3-1 tox: KB-3-1 parental cell cytotoxicity; KB-3-1 viability, CellTiter-Glo ATP luminescence, 72 h; Potency, µM (highest dose often 46.1 µM), actives largely listed as cytotoxic; actives 1.4% (n = 400,000); AID 1347075; note: nearly all actives have a fitted effect of over 60% in size
#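 Cells are dispensed, compounds pinned in, plates held at 37 °C for 72 h, then CellTiter-Glo is added and luminescence read after 10 minutes. Cell line: parental KB-3-1 in phenol-red-free DMEM, 10% FBS.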
# KB-V1 cytotox: KB-V1 MDR subline cytotoxicity; actives 3.4% (n = 400,000); Potency, µM (doses to about 46.1 µM), hits mostly cytotoxic; KB-V1 MDR cells viability, CellTiter-Glo, 72 h; note: nearly all actives have a fitted effect of over 60% in size
#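 KB-V1 cells (P-gp-expressing MDR subline of KB-3-1) in phenol-red-free DMEM with 10% FBS were exposed to library compounds over a concentration series for 72 h at 37 degrees C. Viability read by CellTiter-Glo luminescence; concentration-effect curves fitted after normalization.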
# DT40 TDP1 CPT: growth inhibition of DT40 Tdp1-/-;hTDP1 cells with camptothecin (screen for TDP1 inhibitors) | Potency, µM (titrated, usually from 46.2 µM), for inactives: at the highest dose activity change, negative = growth inhibition, usual class: inhibitors | chicken DT40 Tdp1-/-;hTDP1 cells + 20 nM CPT, ATP luminescence, 48 h | actives 12% (n = 420,000); note: nearly all actives have a fitted effect of over 55% in size
#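 Cell growth measured by CellTiter-Glo luminescence after a minimum 48 h, 37 C compound exposure with 20 nM CPT in Tdp1-knockout DT40 cells stably expressing hTDP1, seeded 400/well; qHTS titration format.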
# HT1080-NT tox: kills 2HG-producing HT-1080-NT fibrosarcoma cells; HT-1080-NT fibrosarcoma viability, CellTiter-Glo ATP luminescence, 48 h; Potency, µM (series often up to 46.1 µM), inactives show at the top dose activity, negative = less viability, hits mostly cytotoxic; actives 1.6% (n = 360,000); AID 686970;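 note: NT is the 2HG producing partner of a matched IDH1 knockdown line; 0% = DMSO-treated cells and -100% = media-only wells without cells; nearly all actives have a fitted effect of over 55% in size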
#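 Viability by CellTiter-Glo luminescence after 48 h compound exposure at 37C of HT-1080-NT cells (750/well, RPMI, 5% FBS). % activity scaled between DMSO wells and medium-only wells, then curve-fitted and categorized by curve class.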
# * hit, by the source's call; i = inactive; ? = inconclusive; · = no result shown; [ ] = dose if it differs, or a comment. Calls come from the whole dose curve; as a rule, active = well fitted curve in the direction sought with a large enough effect; inconclusive = small, poorly fitted or top-dose-only effect, or another doubt; inactive = no such curve, though single readings can be large; an effect the other way counts as inactive or inconclusive. Unless noted, % is set by controls: 0 for no effect and ±100 for the full control effect; potency is the fitted concentration of half-maximal effect.
SMILES,TDP1 cell noCPT,HT1080 IDH1KD tx,KB-3-1 tox,KB-V1 cytotox,DT40 TDP1 CPT,HT1080-NT tox
Fc1ccccc1CCNc1c2c(nc3ncnn13)CCCC2,5.2µM*,-10%,?,i,9.2µM*,0%
N#Cc1ccccc1OCC(=O)OCC(=O)Nc1ccc2c(c1)OCO2,23%,0%,i,i,-8%,2%
O=C(Nc1ccc(Cl)cc1Cl)c1cccc(N2C(=O)C=CC2=O)c1,0.58µM*,?,i,i,1µM*,?
O=C1Nc2cc(C(=O)NCCCN3CCCC3)ccc2S/C1=C\c1ccccc1,18µM*,?,i,i,?,-25%
CCC(C)NC(=O)C1c2ccccc2C(=O)N1Cc1ccc(F)cc1 (centres undefined),2%,2%,i,i,-2%,3%
CSc1nc2ccc(N3C(=O)C4CCCCC4C3=O)cc2s1 (centres undefined),-6%,6%,i,?,4%,1%
Cc1ccc(N(CC(=O)Nc2ccccc2-c2ccccc2)S(=O)(=O)c2ccccc2)cc1,21µM*,2%[9.24 µM],i,23µM*,16µM*,-23%
CCN1CCN(CCCN(Cc2ccco2)C(=S)Nc2ccc(Cl)cc2)CC1,-14%,-20%,i,?,-6%,-24%
COCCN(C(=O)CNC(=O)c1ccco1)C(C(=O)NC1CCCC1)c1ccccc1F (centres undefined),0%,10%,i,i,17%,12%
CCOC(=O)[C@]12CCC=C1N(Cc1ccc3c(c1)OCO3)C(=O)[C@H](CC(=O)NCCC(C)C)C2,18µM*,12%,i,?,?,1%
COc1ccc(-n2c(=O)c(C)nc3cnc(Oc4ccccc4)nc32)cc1,?,·,·,·,-20%,·
O=C(O)c1cccc(N2C(=O)C=CC2=O)c1,?,0%,i,i,?,16%
O=C(NC1CCCCC1)NS(=O)(=O)c1ccc2c(c1)CCC2,-17%,23%,i,i,-11%,10%
CC(=O)Nc1ccc2nc(SCc3ccccc3)sc2c1,?,·,i,i,-27%,·
CCCn1nnc(NC(=S)NC(=O)CC)n1,18µM*,3%,i,i,23µM*,2%
CCN1C[C@@H]2[C@@H]3C(=O)N(C)C(=O)[C@@H]3[C@](Cc3ccccc3)(C(=O)OC)N2C1=NC1CCCCC1,21µM*,-1%,i,i,?,-6%
CN(C)S(=O)(=O)c1ccc(Cl)c(NC(=O)c2ccncc2)c1,-17%,3%,?,i,-28%,7%
COc1ccc(C)cc1NC(=O)CCn1nc(C)cc1C,?,·,i,i,-27%,·
OC(COc1ccccc1F)CN1CCC(Cc2ccccc2)CC1 (centres undefined),?,-2%,i,i,?,-1%
Cc1nc2ccc(C(=O)Nc3ccc4c(c3)OCC(=O)N4)cn2c1N(C)C(=O)CCc1ccccc1,18µM*,3%,i,i,?,0%
O=C(COc1ccccc1C(=O)Nc1ccccc1)NCCCCc1ccccc1,18µM*,-24%,·,·,?,-11%
CC[C@@]1(C(=O)OC)N[C@H](CN(C)C(=O)Nc2ccc(C(F)(F)F)cc2)[C@@H]2C(=O)N(C)C(=O)[C@@H]21,-24%,9%,i,i,-14%,9%
COc1ccccc1NC(=O)c1nc(S(=O)(=O)Cc2ccccc2)ncc1Cl,1.6µM*,3.7µM*,7.3µM*,?,1.3µM*,12µM*
NC(=O)c1cccn1Cc1ccccc1Cl,?,-3%,i,i,?,4%
COCC(=O)Nc1ccc2c(c1)[C@@H]1C[C@H](CC(=O)NCc3cccc(F)c3)O[C@@H](CO)[C@@H]1O2,-19%,13%,i,?,-23%,15%
SMILES,TDP1 cell noCPT,HT1080 IDH1KD tx,KB-3-1 tox,KB-V1 cytotox,DT40 TDP1 CPT,HT1080-NT tox
COc1ccc(CC(=O)Oc2ccc(C(C)(C)C)cc2)cc1S(=O)(=O)N1CCOCC1,13%,-2%,i,i,-10%,6%
Cc1oc2c(c(C)cc3oc(=O)c(CC(=O)NCCc4ccc(Cl)cc4)c(C)c32)c1C,2%,·,·,·,8%,·
CCCc1ccccc1OCCNC(C)=O,18µM*,14%,i,i,18µM*,14%
O=c1oc2ccccc2c(N2CCCCC2)c1CN1CCCC1,-9%,-18%,i,23µM*,-16%,7%
CC(C)C[C@H]1CNC(=S)N1C[C@H]1CCCN1C[C@H](CC(C)C)N1C[C@H](Cc2ccc(O)cc2)N(CC2CCCCC2)C1=S,13µM*,21µM*,?,16µM*,10µM*,18µM*
CN(CC(O)COc1ccc(OCC(O)CN(C)C2CCCCC2)cc1)C1CCCCC1 (centres undefined),?,?,i,i,?,-23%
Cc1ccccc1-c1noc(CCC(=O)Nc2cccc(C)c2C)n1,16µM*,·,i,?,-10%,·
N#Cc1cccc(NC(=O)c2cc(C3CCCCN3C(=O)c3ccccn3)on2)c1 (centres undefined),?,1%,i,i,23µM*,?
CC(C)C[C@@H](CN1CCCC1CN1C(=S)NC[C@@H]1Cc1ccc(O)cc1)N1C[C@H](Cc2ccc(O)cc2)N(CC2CCCCCC2)C1=S (some centres undefined),8.2µM*,?,?,?,15µM*,23µM*
Cc1ccc(NC(=O)NCCCN2CCCC2=O)cc1C,9%,6%,i,i,-10%,3%
COc1ccccc1Cc1c(-c2cccc(Br)c2)nc2c(C)cc(Br)cn12,23µM*,?,i,?,16µM*,?
CCn1c(SC(C)C(=O)NC2CCCC2)nc2cc(S(N)(=O)=O)ccc21 (centres undefined),3%,0%,i,i,-1%,-1%
CC1CCCCC12NC(=O)N(CC(=O)Nc1sccc1C(N)=O)C2=O (centres undefined),9%,-11%,i,i,-27%,-2%[9.24 µM]
CCc1nn2c(-c3ccco3)ccnc2c1-c1ccc(F)cc1,?,·,i,?,?,·
CCOC(=O)C1CCN(C(=O)C(C)N(c2ccc(Oc3ccccc3)cc2)S(C)(=O)=O)CC1 (centres undefined),9.2µM*,-15%,i,i,12µM*,-19%
Cc1cc(N2CCC(C(=O)Nc3ccc(F)cc3F)CC2)n2nc(C)c(-c3ccc(Cl)cc3)c2n1,?,·,i,i,?,·
Cc1ccc(NS(=O)(=O)c2cc3c(cc2F)NC(=O)CC3)cc1Cl,·,·,?,i,·,·
CC(C)CCNC(=O)c1cccc(C(=O)NCCC(C)C)c1,?,-22%,i,i,?,-20%
